# Laboratory results from publication PMC7862700, “An all-to-all approach to the identification of sequence-specific readers for epigenetic DNA modifications on cytosine”.
# Tests used:
# Assay in all cases: DAPPL (digital affinity profiling via proximity ligation, sequencing); 10 mM Tris-HCl pH 7.5, 50 mM NaCl, 1 mM DTT, 4% glycerol, room temperature, 30 min; GST-TFs on glutathione beads, 16-mer random dsDNA library, 0.1% formaldehyde crosslink after washing; high values mean tight binding
# [1] = target: T1, FLI1 (Homo sapiens, UniProt Q01543 1-452); conditions: protein: recombinant; tags: N-terminal GST; dsDNA, one strand shown
# T1 sequence: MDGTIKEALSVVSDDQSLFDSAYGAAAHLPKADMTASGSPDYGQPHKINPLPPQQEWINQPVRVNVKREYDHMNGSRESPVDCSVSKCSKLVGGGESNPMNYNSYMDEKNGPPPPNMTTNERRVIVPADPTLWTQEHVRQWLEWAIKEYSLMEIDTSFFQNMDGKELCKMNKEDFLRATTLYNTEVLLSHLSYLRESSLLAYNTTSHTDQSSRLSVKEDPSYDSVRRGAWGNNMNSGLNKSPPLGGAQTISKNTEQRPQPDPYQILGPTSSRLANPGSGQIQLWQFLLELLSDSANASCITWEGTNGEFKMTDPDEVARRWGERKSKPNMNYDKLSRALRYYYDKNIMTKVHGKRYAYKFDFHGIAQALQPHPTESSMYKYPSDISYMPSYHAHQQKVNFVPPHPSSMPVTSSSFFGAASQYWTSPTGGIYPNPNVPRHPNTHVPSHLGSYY
# Outline: (§1)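 Human transcription factors fused to GST were expressed in yeast, captured on glutathione beads, given DNA barcodes and pooled with a GST-only negative control. Pools were incubated with 200 nmole of a 16-mer random double-stranded DNA library in Tris/NaCl/DTT/glycerol buffer at room temperature for 30 min. They were then washed, crosslinked with 0.1% formaldehyde, proximity-ligated (BsaI/T4 ligase, 1 h, 37 °C), PCR-amplified and sequenced on an Illumina NextSeq500. Binding signal is each 6-mer's read frequency for a factor divided by its frequency for the GST control.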
# [2] = target: T2, ELK1 (Homo sapiens, UniProt P19419 1-428); conditions: protein: recombinant; tags: N-terminal GST; dsDNA, one strand shown
# T2 sequence: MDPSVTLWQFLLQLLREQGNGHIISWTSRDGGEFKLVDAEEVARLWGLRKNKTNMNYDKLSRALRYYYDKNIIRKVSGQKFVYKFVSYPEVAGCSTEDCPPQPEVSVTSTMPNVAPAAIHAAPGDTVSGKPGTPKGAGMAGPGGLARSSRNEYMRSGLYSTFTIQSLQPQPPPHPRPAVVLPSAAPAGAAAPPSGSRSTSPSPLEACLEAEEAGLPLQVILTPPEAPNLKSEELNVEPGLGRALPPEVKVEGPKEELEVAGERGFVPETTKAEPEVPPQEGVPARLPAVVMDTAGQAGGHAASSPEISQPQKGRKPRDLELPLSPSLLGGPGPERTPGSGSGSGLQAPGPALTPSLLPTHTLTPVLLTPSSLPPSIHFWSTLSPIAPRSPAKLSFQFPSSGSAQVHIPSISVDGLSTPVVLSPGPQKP
# Outline: as §1
# [3] = target: T3, GABPA (Homo sapiens, UniProt Q06546 1-454); conditions: protein: recombinant; tags: N-terminal GST; dsDNA, one strand shown
# T3 sequence: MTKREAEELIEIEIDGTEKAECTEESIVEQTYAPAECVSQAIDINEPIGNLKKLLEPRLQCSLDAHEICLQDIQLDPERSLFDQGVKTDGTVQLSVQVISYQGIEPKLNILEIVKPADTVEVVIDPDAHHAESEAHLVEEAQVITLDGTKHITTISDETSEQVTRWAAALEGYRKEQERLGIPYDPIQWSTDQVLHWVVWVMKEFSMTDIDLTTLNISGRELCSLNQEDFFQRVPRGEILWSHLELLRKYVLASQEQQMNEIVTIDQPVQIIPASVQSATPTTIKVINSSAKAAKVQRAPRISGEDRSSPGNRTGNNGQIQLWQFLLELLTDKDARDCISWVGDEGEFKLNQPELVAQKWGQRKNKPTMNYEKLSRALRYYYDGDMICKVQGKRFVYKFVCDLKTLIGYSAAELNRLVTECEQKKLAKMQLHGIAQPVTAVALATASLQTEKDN
# Outline: as §1
# [4] = target: T4, ERG (Homo sapiens, UniProt P11308 1-479); conditions: protein: recombinant; tags: N-terminal GST; dsDNA, one strand shown
# T4 sequence: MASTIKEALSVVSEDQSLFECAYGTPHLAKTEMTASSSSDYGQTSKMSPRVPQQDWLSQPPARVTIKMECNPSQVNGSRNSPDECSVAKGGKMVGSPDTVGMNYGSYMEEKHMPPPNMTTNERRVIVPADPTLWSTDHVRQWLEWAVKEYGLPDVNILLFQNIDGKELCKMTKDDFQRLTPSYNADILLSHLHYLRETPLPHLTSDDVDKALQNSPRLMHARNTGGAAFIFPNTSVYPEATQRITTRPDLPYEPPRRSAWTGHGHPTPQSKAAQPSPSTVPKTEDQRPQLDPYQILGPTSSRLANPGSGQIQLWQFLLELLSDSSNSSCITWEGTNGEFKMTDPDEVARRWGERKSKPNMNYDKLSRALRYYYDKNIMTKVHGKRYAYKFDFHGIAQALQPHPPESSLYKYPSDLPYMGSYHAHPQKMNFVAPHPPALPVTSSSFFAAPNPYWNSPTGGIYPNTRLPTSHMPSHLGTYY
# Outline: as §1
# [5] = target: ELF1 (Homo sapiens, UniProt P32519 1-619); conditions: protein: recombinant; tags: N-terminal GST; dsDNA, one strand shown
# Outline: as §1
# [6] = target: T5, EHF (Homo sapiens, UniProt Q9NZC4 1-300); conditions: protein: recombinant; tags: N-terminal GST; dsDNA, one strand shown
# T5 sequence: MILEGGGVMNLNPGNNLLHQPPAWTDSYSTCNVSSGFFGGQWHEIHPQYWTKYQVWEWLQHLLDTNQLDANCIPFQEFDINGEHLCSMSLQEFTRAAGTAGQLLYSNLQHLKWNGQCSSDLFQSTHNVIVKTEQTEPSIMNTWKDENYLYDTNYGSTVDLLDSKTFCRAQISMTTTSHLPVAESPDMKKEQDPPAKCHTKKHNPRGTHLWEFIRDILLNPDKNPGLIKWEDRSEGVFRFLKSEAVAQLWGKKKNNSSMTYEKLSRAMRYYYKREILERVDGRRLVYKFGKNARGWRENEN
# Outline: as §1
# [7] = target: SPI1 (Homo sapiens, UniProt P17947 1-270); conditions: protein: recombinant; tags: N-terminal GST; dsDNA, one strand shown
# Outline: as §1
# [8] = target: SPIB (Homo sapiens, UniProt Q01892 1-262); conditions: protein: recombinant; tags: N-terminal GST; dsDNA, one strand shown
# Outline: as §1
# [9] = target: T6, ELK3 (Homo sapiens, UniProt P41970 1-407); conditions: protein: recombinant; tags: N-terminal GST; dsDNA, one strand shown
# T6 sequence: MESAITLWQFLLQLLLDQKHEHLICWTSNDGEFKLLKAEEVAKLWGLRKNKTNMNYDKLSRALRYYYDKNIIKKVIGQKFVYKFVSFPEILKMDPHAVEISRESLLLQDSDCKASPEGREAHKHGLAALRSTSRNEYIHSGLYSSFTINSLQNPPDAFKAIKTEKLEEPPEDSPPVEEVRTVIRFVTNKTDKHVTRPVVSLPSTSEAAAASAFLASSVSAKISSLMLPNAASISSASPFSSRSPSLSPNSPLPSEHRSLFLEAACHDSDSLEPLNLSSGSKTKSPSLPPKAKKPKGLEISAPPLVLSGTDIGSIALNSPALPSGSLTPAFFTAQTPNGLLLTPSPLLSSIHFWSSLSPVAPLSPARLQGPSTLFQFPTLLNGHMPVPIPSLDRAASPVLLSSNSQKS
# Outline: as §1
# [10] = target: T7, FEV (Homo sapiens, UniProt Q99581 1-238); conditions: protein: recombinant; tags: N-terminal GST; dsDNA, one strand shown
# T7 sequence: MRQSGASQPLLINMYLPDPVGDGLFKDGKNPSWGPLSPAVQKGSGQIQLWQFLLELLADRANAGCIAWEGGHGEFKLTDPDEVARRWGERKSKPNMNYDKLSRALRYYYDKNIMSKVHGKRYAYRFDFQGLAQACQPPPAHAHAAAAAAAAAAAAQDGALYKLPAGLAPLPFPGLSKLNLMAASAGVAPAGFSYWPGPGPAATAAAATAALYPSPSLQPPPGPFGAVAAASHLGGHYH
# Outline: as §1
# [11] = target: ETV5 (Homo sapiens, UniProt P41161 1-510); conditions: protein: recombinant; tags: N-terminal GST; dsDNA, one strand shown
# Outline: as §1
# [12] = target: HSF1 (Homo sapiens, UniProt Q00613 1-529); conditions: protein: recombinant; tags: N-terminal GST; chain copies: 3; dsDNA, one strand shown
# Outline: as §1
# [13] = target: T8, SPIC (Homo sapiens, UniProt Q8N5J4 1-248); conditions: protein: recombinant; tags: N-terminal GST; dsDNA, one strand shown
# T8 sequence: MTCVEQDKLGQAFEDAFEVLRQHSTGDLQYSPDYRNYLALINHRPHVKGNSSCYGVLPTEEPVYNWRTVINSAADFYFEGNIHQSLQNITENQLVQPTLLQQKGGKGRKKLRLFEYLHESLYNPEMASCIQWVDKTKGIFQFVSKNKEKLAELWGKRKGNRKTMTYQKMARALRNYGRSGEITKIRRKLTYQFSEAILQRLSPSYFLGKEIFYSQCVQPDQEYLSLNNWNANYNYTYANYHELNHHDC
# Outline: as §1
# [14] = target: ELF4 (Homo sapiens, UniProt Q99607 1-663); conditions: protein: recombinant; tags: N-terminal GST; dsDNA, one strand shown
# Outline: as §1
# [15] = target: T9, ELK4 (Homo sapiens, UniProt P28324-2 1-405); conditions: protein: recombinant; tags: N-terminal GST; dsDNA, one strand shown
# T9 sequence: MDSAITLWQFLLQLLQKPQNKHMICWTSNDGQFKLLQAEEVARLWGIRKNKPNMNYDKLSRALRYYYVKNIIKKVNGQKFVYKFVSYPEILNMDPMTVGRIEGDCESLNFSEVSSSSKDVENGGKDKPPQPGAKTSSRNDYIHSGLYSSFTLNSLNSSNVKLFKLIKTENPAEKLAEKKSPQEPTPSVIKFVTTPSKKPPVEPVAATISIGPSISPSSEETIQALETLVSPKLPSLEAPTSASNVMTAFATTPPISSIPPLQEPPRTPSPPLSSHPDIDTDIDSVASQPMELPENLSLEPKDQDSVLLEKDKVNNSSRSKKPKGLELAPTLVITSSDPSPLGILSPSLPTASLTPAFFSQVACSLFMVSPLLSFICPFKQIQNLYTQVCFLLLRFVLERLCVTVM
# Outline: as §1
# [16] = target: T10, ETV2 (Homo sapiens, UniProt O00321 1-342); conditions: protein: recombinant; tags: N-terminal GST; dsDNA, one strand shown
# T10 sequence: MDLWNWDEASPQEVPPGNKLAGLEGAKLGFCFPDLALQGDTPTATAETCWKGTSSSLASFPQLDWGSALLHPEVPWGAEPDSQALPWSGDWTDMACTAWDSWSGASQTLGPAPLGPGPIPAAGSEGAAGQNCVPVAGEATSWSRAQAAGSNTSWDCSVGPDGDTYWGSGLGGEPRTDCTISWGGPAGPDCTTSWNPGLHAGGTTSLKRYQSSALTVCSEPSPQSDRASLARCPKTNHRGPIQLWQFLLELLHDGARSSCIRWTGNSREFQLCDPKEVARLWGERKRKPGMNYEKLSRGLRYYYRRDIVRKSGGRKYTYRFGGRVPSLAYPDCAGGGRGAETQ
# Outline: as §1
# [17] = target: T11, ELF3 (Homo sapiens, UniProt P78545 1-371); conditions: protein: recombinant; tags: N-terminal GST; dsDNA, one strand shown
# T11 sequence: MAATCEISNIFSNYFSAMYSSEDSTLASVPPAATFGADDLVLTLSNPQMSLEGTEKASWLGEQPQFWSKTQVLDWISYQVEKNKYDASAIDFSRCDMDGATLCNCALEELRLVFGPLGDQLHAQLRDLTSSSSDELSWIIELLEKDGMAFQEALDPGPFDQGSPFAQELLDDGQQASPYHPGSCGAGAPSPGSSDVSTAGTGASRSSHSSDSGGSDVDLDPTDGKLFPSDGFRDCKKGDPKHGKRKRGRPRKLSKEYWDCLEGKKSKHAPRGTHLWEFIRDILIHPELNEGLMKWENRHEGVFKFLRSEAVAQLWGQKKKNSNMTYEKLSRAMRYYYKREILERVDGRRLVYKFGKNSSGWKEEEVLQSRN
# Outline: as §1
# [18] = target: CRX (Homo sapiens, UniProt O43186 1-299); conditions: protein: recombinant; tags: N-terminal GST; dsDNA, one strand shown
# Outline: as §1
# [19] = target: ETV1 (Homo sapiens, UniProt P50549 1-477); conditions: protein: recombinant; tags: N-terminal GST; dsDNA, one strand shown
# Outline: as §1
# Sequence of ELF4 (Q99607 whole entry): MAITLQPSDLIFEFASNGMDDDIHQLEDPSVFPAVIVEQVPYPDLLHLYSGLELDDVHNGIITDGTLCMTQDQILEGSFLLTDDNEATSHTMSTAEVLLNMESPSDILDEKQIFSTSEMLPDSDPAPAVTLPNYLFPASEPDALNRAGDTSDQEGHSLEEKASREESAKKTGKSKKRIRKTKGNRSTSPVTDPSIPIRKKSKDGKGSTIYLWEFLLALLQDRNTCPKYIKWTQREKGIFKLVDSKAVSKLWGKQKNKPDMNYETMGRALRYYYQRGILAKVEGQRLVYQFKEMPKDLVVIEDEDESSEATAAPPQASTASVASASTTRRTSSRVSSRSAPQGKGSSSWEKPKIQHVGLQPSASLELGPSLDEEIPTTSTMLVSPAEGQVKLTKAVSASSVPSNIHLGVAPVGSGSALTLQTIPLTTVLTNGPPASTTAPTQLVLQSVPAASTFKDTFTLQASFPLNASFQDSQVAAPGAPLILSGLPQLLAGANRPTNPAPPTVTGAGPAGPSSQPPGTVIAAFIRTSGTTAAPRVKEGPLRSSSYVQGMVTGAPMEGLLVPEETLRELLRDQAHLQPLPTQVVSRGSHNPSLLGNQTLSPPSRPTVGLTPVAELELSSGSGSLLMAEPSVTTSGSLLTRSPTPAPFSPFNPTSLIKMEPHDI
# Sequence of ETV5 (P41161 whole entry): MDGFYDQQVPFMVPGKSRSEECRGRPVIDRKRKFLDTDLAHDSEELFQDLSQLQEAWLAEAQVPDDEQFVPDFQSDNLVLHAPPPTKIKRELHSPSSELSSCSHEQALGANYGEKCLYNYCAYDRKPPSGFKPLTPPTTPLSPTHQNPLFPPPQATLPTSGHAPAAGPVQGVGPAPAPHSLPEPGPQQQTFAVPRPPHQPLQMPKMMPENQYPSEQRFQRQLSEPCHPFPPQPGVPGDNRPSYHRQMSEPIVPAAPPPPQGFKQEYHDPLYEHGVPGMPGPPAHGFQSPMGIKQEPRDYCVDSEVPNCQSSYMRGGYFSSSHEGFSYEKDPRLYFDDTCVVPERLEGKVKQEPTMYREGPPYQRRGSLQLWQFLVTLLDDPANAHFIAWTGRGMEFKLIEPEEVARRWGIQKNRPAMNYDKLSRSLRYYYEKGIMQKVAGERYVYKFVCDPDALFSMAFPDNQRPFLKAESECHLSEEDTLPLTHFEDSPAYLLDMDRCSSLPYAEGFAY
# Sequence of ETV1 (P50549 whole entry): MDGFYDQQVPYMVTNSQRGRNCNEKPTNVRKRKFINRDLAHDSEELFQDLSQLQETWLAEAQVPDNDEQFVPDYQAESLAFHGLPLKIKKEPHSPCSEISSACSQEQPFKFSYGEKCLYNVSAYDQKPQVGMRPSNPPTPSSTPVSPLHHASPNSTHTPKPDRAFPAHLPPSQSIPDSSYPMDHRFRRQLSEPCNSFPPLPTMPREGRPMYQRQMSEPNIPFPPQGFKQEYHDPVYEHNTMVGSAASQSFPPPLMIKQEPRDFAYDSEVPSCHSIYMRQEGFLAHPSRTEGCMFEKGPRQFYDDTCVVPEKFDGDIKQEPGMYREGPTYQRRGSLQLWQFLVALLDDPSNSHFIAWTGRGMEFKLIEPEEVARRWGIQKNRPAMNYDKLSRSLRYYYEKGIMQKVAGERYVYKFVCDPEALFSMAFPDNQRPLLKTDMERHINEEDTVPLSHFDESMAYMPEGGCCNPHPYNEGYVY
# Sequence of ELF1 (P32519 whole entry): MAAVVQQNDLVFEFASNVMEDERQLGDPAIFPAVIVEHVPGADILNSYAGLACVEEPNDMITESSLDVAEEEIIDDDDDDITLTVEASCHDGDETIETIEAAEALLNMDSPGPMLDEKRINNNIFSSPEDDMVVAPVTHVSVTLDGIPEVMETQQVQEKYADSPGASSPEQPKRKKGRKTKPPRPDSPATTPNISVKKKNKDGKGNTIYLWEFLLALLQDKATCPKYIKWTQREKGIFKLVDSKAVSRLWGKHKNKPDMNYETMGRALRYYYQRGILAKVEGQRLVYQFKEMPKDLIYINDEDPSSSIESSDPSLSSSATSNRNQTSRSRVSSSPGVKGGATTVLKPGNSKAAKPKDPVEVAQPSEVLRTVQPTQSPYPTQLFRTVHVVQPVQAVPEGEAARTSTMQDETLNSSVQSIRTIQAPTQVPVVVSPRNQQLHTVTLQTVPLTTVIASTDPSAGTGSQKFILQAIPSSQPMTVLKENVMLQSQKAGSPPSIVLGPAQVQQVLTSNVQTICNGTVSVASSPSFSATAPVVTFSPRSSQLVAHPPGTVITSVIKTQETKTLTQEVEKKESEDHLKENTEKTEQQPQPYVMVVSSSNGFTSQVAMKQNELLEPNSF
# Sequence of SPIB (Q01892 whole entry): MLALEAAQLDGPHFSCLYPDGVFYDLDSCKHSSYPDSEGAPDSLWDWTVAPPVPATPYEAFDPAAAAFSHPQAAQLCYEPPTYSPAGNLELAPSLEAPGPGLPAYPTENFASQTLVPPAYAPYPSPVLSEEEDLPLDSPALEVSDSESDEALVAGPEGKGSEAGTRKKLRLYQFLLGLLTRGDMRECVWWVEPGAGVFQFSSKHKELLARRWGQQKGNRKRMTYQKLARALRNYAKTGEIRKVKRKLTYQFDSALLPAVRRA
# Sequence of CRX (O43186 whole entry): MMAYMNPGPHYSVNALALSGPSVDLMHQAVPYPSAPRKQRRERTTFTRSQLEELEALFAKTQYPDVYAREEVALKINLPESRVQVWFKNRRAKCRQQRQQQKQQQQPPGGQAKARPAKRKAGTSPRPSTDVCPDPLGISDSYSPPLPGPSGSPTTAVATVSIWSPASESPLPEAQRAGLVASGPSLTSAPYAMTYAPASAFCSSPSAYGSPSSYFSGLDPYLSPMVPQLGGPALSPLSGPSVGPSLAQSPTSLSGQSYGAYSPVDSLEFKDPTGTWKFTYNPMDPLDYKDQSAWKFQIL
# Sequence of HSF1 (Q00613 whole entry): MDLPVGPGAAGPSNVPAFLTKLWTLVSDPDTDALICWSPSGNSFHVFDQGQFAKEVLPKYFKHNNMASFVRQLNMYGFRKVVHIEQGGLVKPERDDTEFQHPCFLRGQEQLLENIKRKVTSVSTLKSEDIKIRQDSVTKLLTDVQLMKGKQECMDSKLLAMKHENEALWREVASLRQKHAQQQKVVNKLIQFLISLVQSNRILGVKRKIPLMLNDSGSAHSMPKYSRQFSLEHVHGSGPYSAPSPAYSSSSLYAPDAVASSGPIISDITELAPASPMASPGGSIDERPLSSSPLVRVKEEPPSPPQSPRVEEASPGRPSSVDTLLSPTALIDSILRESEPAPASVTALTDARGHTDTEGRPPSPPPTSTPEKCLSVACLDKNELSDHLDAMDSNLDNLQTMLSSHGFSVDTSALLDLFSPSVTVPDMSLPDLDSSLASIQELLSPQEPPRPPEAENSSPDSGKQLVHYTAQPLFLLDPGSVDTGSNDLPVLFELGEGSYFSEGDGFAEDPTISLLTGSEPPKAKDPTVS
sequence,measurement,setting,value
GCTCGC,binding signal,[1],"1.39 fold enrichment (6-mer frequency, TF over GST control)"
same,binding signal,[2],"1.29 fold enrichment (6-mer frequency, TF over GST control)"
same,binding signal,[3],"1.41 fold enrichment (6-mer frequency, TF over GST control)"
same,binding signal,[4],"1.29 fold enrichment (6-mer frequency, TF over GST control)"
same,binding signal,[5],"1.42 fold enrichment (6-mer frequency, TF over GST control)"
same,binding signal,[6],"1.27 fold enrichment (6-mer frequency, TF over GST control)"
same,binding signal,[7],"1.29 fold enrichment (6-mer frequency, TF over GST control)"
same,binding signal,[8],"1.42 fold enrichment (6-mer frequency, TF over GST control)"
same,binding signal,[9],"1.38 fold enrichment (6-mer frequency, TF over GST control)"
same,binding signal,[10],"1.42 fold enrichment (6-mer frequency, TF over GST control)"
same,binding signal,[11],"1.32 fold enrichment (6-mer frequency, TF over GST control)"
same,binding signal,[12],"1.25 fold enrichment (6-mer frequency, TF over GST control)"
same,binding signal,[13],"1.44 fold enrichment (6-mer frequency, TF over GST control)"
same,binding signal,[14],"1.28 fold enrichment (6-mer frequency, TF over GST control)"
same,binding signal,[15],"1.52 fold enrichment (6-mer frequency, TF over GST control)"
same,binding signal,[16],"1.17 fold enrichment (6-mer frequency, TF over GST control)"
same,binding signal,[17],"1.51 fold enrichment (6-mer frequency, TF over GST control)"
same,binding signal,[18],"1.12 fold enrichment (6-mer frequency, TF over GST control)"
same,binding signal,[19],"1.37 fold enrichment (6-mer frequency, TF over GST control)"
